Normalized growth data for six molecules are collected here from PubChem BioAssay AID1159580 (chemical genetic matrix, 2015).

About 2,000 (36%) of roughly 5,500 compounds were called active. Roughly 18% stayed inconclusive and do not appear here. Some of the results follow. Unmarked numbers belong to inactive results. Cut-off read from the data, not from the text of the source: active = normalized growth mostly below about 0.91 (no sharp cut-off); inconclusive = no clear call, values can overlap the other calls; inactive = mostly above about 0.92.

This assay can be described thus: chemical genetic growth profiling, strain panel (AID 1159580).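 Note: tested at 20 µM; growth read once vehicle control cultures reached saturation at 30 °C; 1 = growth at the plate median or of vehicle wells; lower values mean less growth of the strain.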 The settings on record: S. cerevisiae deletion strains, growth OD.
[1] abbreviates: locus YAL040C, strain CLN3, stronger effect = lower value.
Setting [2] is: locus YCL061C, strain MRC1 (second series), stronger effect = lower value.
[3] abbreviates: locus YDR363W, strain ESC2, stronger effect = lower value.
Setting [4] is: locus YER002W, strain NOP16, stronger effect = lower value.
Setting [5] is: locus YJR075W, strain HOC1, stronger effect = lower value.
The mark [6] stands for this setting: locus YMR263W, strain SAP30, stronger effect = lower value.
The mark [7] stands for this setting: locus YMR307W, strain GAS1, stronger effect = lower value.
[8] abbreviates: locus YNL128W, strain TEP1, stronger effect = lower value.
[9] abbreviates: locus YNL153C, strain GIM3, stronger effect = lower value.
The mark [10] stands for this setting: locus YNL175C, strain NOP13, stronger effect = lower value.
Setting [11] is: locus YNL197C, strain WHI3, stronger effect = lower value.
The mark [12] stands for this setting: locus YNL224C, strain SQS1, stronger effect = lower value.
Where [13] appears, read: locus YNL322C, strain KRE1, stronger effect = lower value.
The mark [14] stands for this setting: locus YOR083W, strain WHI5 (second series), stronger effect = lower value.
Where [15] appears, read: locus YPL055C, strain LGE1, stronger effect = lower value.
[16] abbreviates: locus YPL241C, strain CIN2, stronger effect = lower value.
The mark [17] stands for this setting: locus YAL013W, strain DEP1, stronger effect = lower value.
Where [18] appears, read: locus YGR078C, strain PAC10, stronger effect = lower value.
[19] abbreviates: locus YHR030C, strain SLT2, stronger effect = lower value.
Where [20] appears, read: locus YHR079C, strain IRE1, stronger effect = lower value.
Where [21] appears, read: locus YJL095W, strain BCK1, stronger effect = lower value.
Setting [22] is: locus YJR066W, strain TOR1, stronger effect = lower value.
The mark [23] stands for this setting: locus YLR113W, strain HOG1, stronger effect = lower value.
The mark [24] stands for this setting: locus YNL183C, strain NPR1, stronger effect = lower value.
The mark [25] stands for this setting: locus YOR231W, strain MKK1, stronger effect = lower value.
[26] abbreviates: locus YPL256C, strain CLN2, stronger effect = lower value.

Take `COc1ccc2c3c1O[C@H]1C(=O)CC[C@@]4(O)C(C2)N(CC2CC2)CCC314` (some centres undefined): the normalized growth is, setting by setting: under setting [1], 0.992; under setting [2], 0.999; under setting [3], 1.02; under setting [4], 0.991; under setting [5], 0.995; under setting [6], 1. Further, the normalized growth under setting [7] is 0.993; the normalized growth under setting [8] is 0.99; the normalized growth under setting [9] was 0.995; the normalized growth under setting [10] was 1.01; the normalized growth under setting [11] was 1.02; the normalized growth under setting [12] is 0.992. Further, the normalized growth was 1.01 under setting [13], 0.999 under setting [14], 1 under setting [15] and 0.999 under setting [16].
With `CCCN(CCC)C1CCc2ccc(O)cc2C1` (centres undefined), the normalized growth is, setting by setting: under setting [17], 1.03; under setting [1], 1.1; under setting [2], 1.01; under setting [3], 1.01; under setting [4], 1.01; under setting [18], 0.993. Moreover, the normalized growth is, setting by setting: under setting [5], 1; under setting [7], 1.02; under setting [8], 1.02; under setting [10], 1.01; under setting [11], 1.01; under setting [12], 0.995. Further, the normalized growth is 0.991 under setting [14], 1.02 under setting [15] and 1.01 under setting [16].
For the molecule `CC[C@@H]1Cc2cc(O)ccc2C2=C1c1ccc(O)cc1C[C@H]2CC`, the normalized growth reads like this: under setting [17], 1.01; under setting [1], 0.852 (active); under setting [2], 0.995; (locus YDR150W, strain NUM1, stronger effect = lower value) 0.996; under setting [3], 1.02; under setting [4], 1.02. Moreover, the normalized growth by setting is: under setting [18], 0.777 (active); (locus YGR229C, strain SMI1, stronger effect = lower value) 1.04; under setting [5], 0.991; under setting [10], 0.904 (active); under setting [11], 0.954; under setting [12], 0.643 (active). Moreover, the normalized growth is 0.993 under setting [13], 0.507 (active) under setting [14] and 1.01 under setting [15].
Consider `CCCN(CCC)[C@@H]1CCc2ccc(O)cc2C1`, for which the normalized growth runs as follows: under setting [17], 0.964; under setting [1], 1.03; under setting [2], 0.988; under setting [3], 0.989; under setting [4], 0.972; under setting [6], 0.983. The normalized growth is 1.01 under setting [7]; 0.978 under setting [9]; 0.982 under setting [10]; 0.982 under setting [11]; 1.01 under setting [12]; 0.978 under setting [13]. For the same molecule, the normalized growth reads like this: under setting [14], 0.996; under setting [15], 0.988.
As to `CC(=O)N[C@@H]1[C@@H](O)[C@H](O)[C@@H](CO)O[C@H]1O`, the normalized growth by setting is: under setting [19], 0.993; under setting [20], 0.975; under setting [21], 0.995; under setting [22], 0.917; under setting [23], 0.993; under setting [24], 0.898. Further, the normalized growth by setting is: under setting [25], 0.99; under setting [26], 0.967.
`COc1ccc(/C(C#N)=C2C=C/C(=N/O)C(Cl)=C\2)cc1`: the normalized growth was 0.972 (locus YAR019C, strain CDC15, stronger effect = lower value); 0.975 (locus YBL105C, strain PKC1, stronger effect = lower value); 0.959 (locus YBR135W, strain CKS1, stronger effect = lower value); 0.954 (locus YBR136W, strain MEC1, stronger effect = lower value); 0.976 (locus YBR160W, strain CDC28, stronger effect = lower value); 0.984 (locus YDL017W, strain CDC7, stronger effect = lower value). The normalized growth is, setting by setting: (locus YDL028C, strain MPS1, stronger effect = lower value) 0.976; (locus YDL101C, strain DUN1, stronger effect = lower value) 0.971; (locus YDL108W, strain KIN28, stronger effect = lower value) 0.969; (locus YDL132W, strain cdc53, stronger effect = lower value) 0.948; (locus YDL214C, strain PRR2, stronger effect = lower value) 0.918; (locus YDR052C, strain DBF4, stronger effect = lower value) 0.966. Besides, the normalized growth (locus YDR054C, strain cdc34, stronger effect = lower value) was 0.958; the normalized growth (locus YDR226W, strain ADK1, stronger effect = lower value) was 0.955; the normalized growth (locus YDR477W, strain SNF1, stronger effect = lower value) is 0.898; the normalized growth (locus YER123W, strain YCK3, stronger effect = lower value) is 0.898; the normalized growth (locus YER133W, strain GLC7, stronger effect = lower value) is 0.906; the normalized growth (locus YFL009W, strain cdc4, stronger effect = lower value) was 0.962. In addition, the normalized growth (locus YFL029C, strain CAK1, stronger effect = lower value) was 0.965; the normalized growth (locus YFR003C, strain YPI1, stronger effect = lower value) was 0.97; the normalized growth (locus YFR019W, strain FAB1, stronger effect = lower value) was 0.949; the normalized growth (locus YFR028C, strain CDC14, stronger effect = lower value) is 0.948; the normalized growth (locus YGR040W, strain KSS1, stronger effect = lower value) is 0.864; the normalized growth (locus YGR052W, strain FMP48, stronger effect = lower value) is 0.925. Further, the normalized growth (locus YGR092W, strain DBF2, stronger effect = lower value) is 0.822; the normalized growth under setting [19] is 0.879; the normalized growth under setting [20] is 0.996; the normalized growth (locus YHR082C, strain KSP1, stronger effect = lower value) was 0.937; the normalized growth (locus YHR205W, strain SCH9, stronger effect = lower value) was 0.775; the normalized growth (locus YIL147C, strain SLN1, stronger effect = lower value) was 0.968. Also, the normalized growth is 0.842 under setting [21]; 0.942 (locus YJL128C, strain PBS2, stronger effect = lower value); 0.926 (locus YJL157C, strain FAR1, stronger effect = lower value); 0.954 (locus YJR016C, strain ILV3, stronger effect = lower value); 0.85 (locus YJR066W, strain TOR1 (second series), stronger effect = lower value); 0.887 under setting [22]. In addition, the normalized growth is, setting by setting: (locus YKL048C, strain ELM1, stronger effect = lower value) 0.929; (locus YKL067W, strain YNK1, stronger effect = lower value) 0.932; (locus YKL101W, strain HSL1, stronger effect = lower value) 0.893; (locus YKL193C, strain SDS22, stronger effect = lower value) 0.964; (locus YKL203C, strain TOR2, stronger effect = lower value) 0.866; under setting [23], 0.851 (active). The normalized growth by setting is: (locus YLR133W, strain CKI1, stronger effect = lower value) 0.913; (locus YLR403W, strain SFP1, stronger effect = lower value) 0.866; (locus YML070W, strain DAK1, stronger effect = lower value) 0.915; (locus YMR001C, strain CDC5, stronger effect = lower value) 0.959; (locus YMR205C, strain PFK2 (second series), stronger effect = lower value) 0.941; (locus YMR277W, strain FCP1, stronger effect = lower value) 0.967. Further, the normalized growth is, setting by setting: (locus YNL006W, strain LST8, stronger effect = lower value) 0.985; (locus YNL020C, strain ARK1, stronger effect = lower value) 0.922; (locus YNL161W, strain CBK1, stronger effect = lower value) 0.973; under setting [24], 0.862; (locus YNL207W, strain RIO2, stronger effect = lower value) 0.961; (locus YNL222W, strain SSU72, stronger effect = lower value) 0.971. Moreover, the normalized growth is 0.874 (locus YNL307C, strain MCK1 (second series), stronger effect = lower value); 0.958 (locus YOL078W, strain AVO1, stronger effect = lower value); 0.894 (locus YOL136C, strain PFK27, stronger effect = lower value); 0.903 (locus YOR061W, strain CKA2, stronger effect = lower value); 0.87 (locus YOR119C, strain RIO1, stronger effect = lower value); 0.905 under setting [25]. Moreover, the normalized growth is, setting by setting: (locus YOR329C, strain SCD5, stronger effect = lower value) 0.985; (locus YPL031C, strain PHO85, stronger effect = lower value) 0.854; (locus YPL153C, strain RAD53, stronger effect = lower value) 0.899; (locus YPL204W, strain HRR25, stronger effect = lower value) 0.864; (locus YPL209C, strain IPL1, stronger effect = lower value) 0.977; under setting [26], 0.967. Besides, the normalized growth by setting is: (locus YPR025C, strain CCL1, stronger effect = lower value) 0.977; (locus YPR106W, strain ISR1, stronger effect = lower value) 0.96; (locus YPR111W, strain DBF20, stronger effect = lower value) 0.942; (strain NNK1, stronger effect = lower value) 0.979; (strain TSCII, stronger effect = lower value) 0.959.
